From PubChem
D2 PAM-1 – HTS Assay for Positive Allosteric Modulators of the Human D2 Dopamine Receptor: Primary Screen for Potentiators | AID 485347, 2010 | potentiation, % at 10 µM | 0.34% of 340,000 active | HEK293 T-REx D2, calcium flux, EC20 dopamine potentiation;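 active means potentiation over 3 SD above the plate norm, cut at about 30% in these data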; further: 0% is about no effect
Target sequence (P14416 whole entry, looked up): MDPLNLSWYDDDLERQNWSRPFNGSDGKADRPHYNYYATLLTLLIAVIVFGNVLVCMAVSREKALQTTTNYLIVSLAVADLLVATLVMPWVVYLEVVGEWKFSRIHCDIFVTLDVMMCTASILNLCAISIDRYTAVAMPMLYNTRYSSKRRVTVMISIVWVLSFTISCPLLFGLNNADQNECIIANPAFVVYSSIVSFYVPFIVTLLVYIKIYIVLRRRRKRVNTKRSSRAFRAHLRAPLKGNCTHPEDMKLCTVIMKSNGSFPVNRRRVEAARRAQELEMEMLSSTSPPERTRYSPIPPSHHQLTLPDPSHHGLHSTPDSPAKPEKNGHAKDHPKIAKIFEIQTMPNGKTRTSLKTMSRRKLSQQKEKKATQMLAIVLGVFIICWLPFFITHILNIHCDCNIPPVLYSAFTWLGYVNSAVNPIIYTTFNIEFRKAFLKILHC
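Tetracycline-induced HEK293 T-REx cells force-coupled to calcium signalling expressed D2; compounds were pin-added after a 10 s baseline, read kinetically 180 s, then an EC20 dopamine challenge followed with a further 180 s calcium read.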
D2 antag – HTS Assay for Allosteric Antagonists of the Human D2 Dopamine Receptor: Primary Screen for Antagonists; 2% of 340,000 active; HEK293 TREx D2 cells, calcium flux, dopamine EC80; D(2) dopamine receptor (Homo sapiens), P14416; inhibition, % at 10 µM; in the data active means inhibition above about 30%; inactive means below that, where a call was filed; further: 0% is about no effect
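In this primary screen, negative modulation is detected by tracking calcium flux after an EC80 dopamine challenge in inducible HEK293 T-REx D2 cells preexposed to test compound for 180 s.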
D2 ag-1 – HTS Assay for Allosteric Agonists of the Human D2 Dopamine Receptor: Primary Screen for Agonists; D(2) dopamine receptor (Homo sapiens), P14416; HEK293 T-REx D2 cells, calcium flux agonist mode; activation, % at 2 µM; 0.53% of 340,000 active; AID 485358, 2010;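 active means activation over 3 SD above normal in the single-dose calcium agonist read, cut at about 30% in these data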; further: 0% is about no effect
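Agonism scored from kinetic calcium signal (1 read/sec, 180 s) following compound pin transfer, after a 10 s baseline. Cells: HEK293 Trex line expressing inducible D2 receptor coupled to calcium, dye-loaded after overnight culture at 30 C.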
D2 PAM-2 – Beta-Arrestin HTS for Positive Allosteric Modulators of the Human D2 Dopamine Receptor: Potentiators. 0.23% of 360,000 active. AID 624464, 2012. D(2) dopamine receptor (Homo sapiens), P14416. potentiation, % (no concentration beside the values). DiscoveRx D2 beta-arrestin cells, luminescence, 90 min; 100% = 57 uM dopamine signal; in the data active means potentiation above about 50%; inconclusive means mostly about 30% to 49%
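D2 cells co-treated with compound plus 50 nM dopamine (EC20) for 90 min at 37 deg C to detect potentiation. Beta-arrestin recruitment was read as enzyme-fragment luminescence after 1 h at ambient temperature. Full response was set by 57 uM dopamine.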
D2 ag-2 – Beta-Arrestin HTS for Positive Allosteric Modulators of the Human D2 Dopamine Receptor: Agonists. D(2) dopamine receptor (Homo sapiens), P14416. 0.084% of 360,000 active. activation, % (test concentration not listed). AID 624465, 2012. DiscoveRx PathHunter D2 beta-arrestin, luminescence, 90 min; 100% = 57 uM dopamine signal; in the data active means activation above about 40%; inconclusive means between about 15% and that limit
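Agonist mode: compounds alone added to overnight-plated D2 PathHunter cells for 90 min at 37 C, with 57 uM final dopamine (EC100) defining full response. Beta-arrestin recruitment detected by chemiluminescent reagent, read after 1 h at ambient temperature.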
* hit, by the source's call; ? = inconclusive; · = no result given. Hits are enriched below; roughly 2.4% of the tested compounds scored in any of these assays.

SMILES	D2 PAM-1	D2 antag	D2 ag-1	D2 PAM-2	D2 ag-2
CN1/C(=C\C=C2/SC(=S)NC2=O)C(C)(C)c2ccccc21	-7.9	16.5	41.2*	-14.4	-10.9
CCc1ccc(N(CC(=O)NC(C)(C)CC)C(=O)CCC(=O)Nc2nccs2)cc1	-10.0	-0.2	0.4	-4.2	-4.8
Cc1ccc(NC(=O)CSc2nc(-c3cccs3)nc3cc(=O)[nH]n23)cc1	-1.3	·	-0.5	·	·
O=C(Nc1ccccc1)Nc1cccc(NC(=O)Nc2ccccc2)c1F	-0.3	-29.3	-0.2	0.3	1.2
Cc1ccc(CNC(=O)CCS(=O)(=O)c2ccc3c(c2)oc(=O)n3C)cc1	7.1	30.3*	-1.0	3.6	2.2
CCCCCn1c(=O)c(C(=O)OCC)c(O)c2ccccc21	9.1	-2.4	-1.0	15.0	-2.2
COC(=O)c1ccccc1NC(=O)CN1CCc2ccccc2C1	0.0	-2.2	0.5	-9.9	5.4
CCCn1c(C)nc2cc(Cl)c(N3CCN(c4nc(-c5ccc(C)cc5)cs4)CC3)cc21	3.1	40.0*	-0.4	-10.5	-2.5
O=c1cc(-c2ccc(OCc3ccccc3)cc2)oc2cc(OCc3ccccc3)cc(OCc3ccccc3)c12	·	·	·	2.5	0.6
Cc1nn(-c2ccc(N3CCCC3)nn2)c(C)c1CCC(=O)N1CCN(c2ccc(F)cc2)CC1	14.3	·	-0.1	·	·
COc1ccc(S(=O)(=O)N2CCCCC2)cc1NC(=O)Cc1cccs1	-11.1	37.9*	-0.3	10.1	-1.1
CN1CCN(CCOCCOc2ccc(Br)cc2Cl)CC1	-34.4	30.7*	-2.4	-5.8	-4.1
CC(=O)N1CCc2cc(CNS(=O)(=O)c3ccc(Cl)s3)ccc21	-3.6	·	0.4	·	·
N#Cc1cccc(C(c2nnnn2C2CCCC2)N2CCC(Cc3ccccc3)CC2)c1 (stereo not given)	40.2*	1.1	-0.1	1.1	-3.6
O=C(NCCC(=O)N1CCC2(CC1)NCCc1[nH]cnc12)c1ccc(Br)cc1	-0.4	32.0*	0.6	-5.4	-0.7
CCOC(=O)C1(CC2CC2)CCN(Cc2cn[nH]c2-c2cccc(F)c2)CC1	-5.8	0.5	-1.4	-18.4	-2.3
COc1ccc(-c2cnc(C)o2)cc1S(=O)(=O)Nc1ccc(NC(C)=O)cc1	-1.7	·	1.3	·	·
Cc1cccc(C(=O)NCC(=O)OCc2cc(=O)n3nc(C4CCCCC4)sc3n2)c1	4.3	·	0.5	·	·
CN1CCC=C(C(=O)N2c3ccccc3Sc3ccc(Cl)cc32)C1	-19.5	38.6*	0.1	-5.4	-2.3
CCCN1CCN(CCNC(=O)Nc2ccccc2Cl)CC1	4.9	3.6	-0.6	-14.8	2.3
CCOC(=O)C(C(=O)OCC)c1cc(Br)c2noc3c2c1C(=O)c1ccccc1-3	3.8	1.5	1.3	91.3*	9.6
COc1cccc(-n2c(=O)c3sccc3n(CC(=O)NC3CCCCC3)c2=O)c1	1.3	30.5*	-0.4	-6.0	-2.7
N#CCCSc1ncnc2c1oc1ccccc12	5.2	36.2*	0.4	-16.4	-1.7
Cc1cc(C)cc(Oc2coc3cc(OCC(=O)NC4CCCCC4)ccc3c2=O)c1	16.8	·	-2.2	·	·
COc1cccc(C(=O)NCC2CCCN(C3CCCCC3)C2)c1OC (stereo not given)	-17.4	57.2*	0.9	0.6	-0.4
SMILES	D2 PAM-1	D2 antag	D2 ag-1	D2 PAM-2	D2 ag-2
CCOC(=O)CSc1nc2c(sc3ccccc32)c(=O)n1CCO	10.7	·	0.0	·	·
COc1ccc(-n2ncc3c(NCc4ccco4)ncnc32)cc1	17.6	-4.0	-0.8	-0.6	1.5
C=CCn1c(-c2c(C)nc3cc(C)ccn23)n[nH]c1=S	-0.6	35.6*	1.1	-9.4	-3.6
CCN(CC)S(=O)(=O)c1cccc(NC(=O)COC(=O)c2cc(=O)c3ccccc3o2)c1	30.7*	-4.7	1.0	-13.7	-1.1
CC1(C)Oc2ccc(C(=O)Nc3ccccc3F)cc2N(CC(=O)N2CCOCC2)C1=O	8.4	-11.1	-0.1	-7.7	-5.5
O=C(CSc1nc2ccc(Cl)cc2[nH]1)NCCc1ccc(Cl)cc1	7.8	2.1	-0.5	-3.2	0.3
O=S(=O)(c1ccc(F)cc1)N1CCC(Oc2cccc(C(F)(F)F)c2)CC1	-6.7	·	0.7	·	·
CC1=NN(c2cccc(F)c2)C(=O)/C1=C/c1ccc(N(C)C)cc1	-21.3	31.6*	-0.2	-18.5	0.8
COc1ccc(CC(=O)Nc2ccc(S(=O)(=O)Nc3nccs3)cc2)cc1	-2.6	25.5	-0.3	-1.2	-2.8
CC(C)CCNC(=O)c1ccc2nc(Cc3ccccc3)oc2c1	17.5	·	-1.1	·	·
COc1ccc(CCN2CC(C(=O)NCCc3cccnc3)CCC2=O)cc1 (stereo not given)	-5.8	31.6*	-1.0	-2.8	-2.7
O=C(NNc1nc2cc3c(cc2s1)OCO3)c1cccc(F)c1	-13.0	40.0*	-0.3	0.0	3.9
Cc1ccc(OCC(=O)Nc2ccc3c(c2)nc(CCN2CCN(c4ccccn4)CC2)n3C)cc1	·	·	·	-24.7	1.8
C[N+](C)(CCOc1ccccc1)Cc1ccccc1 (tested in a mixture with another compound)	-6.1	29.0	-0.3	74.3*	?
COc1ccc(C(CNC(=O)C(C)Oc2ccc(Br)cc2)N2CCCC2)cc1 (stereo not given)	-35.0	40.8*	0.3	-28.3	-6.6
CCC1Oc2nc(SC)nnc2-c2ccccc2N1C(=O)c1ccccc1 (stereo not given)	0.5	34.0*	-0.7	-7.4	-2.9
O=C(O)c1nc(-c2ccccc2)n(-c2cccc(C(F)(F)F)c2)n1	43.8*	-14.7	-1.3	-4.7	-2.0
c1ccc(-c2nnc(CN3CCN(c4ccccn4)CC3)o2)cc1	-20.5	·	·	·	·
O=C(CSc1ncc(-c2ccccc2)n1C1CCCC1)N1CCc2ccccc21	-31.4	30.7*	-0.2	-22.4	-2.5
COC(=O)C1=C(Cn2cnc3ccccc32)NC(=O)NC1c1cc(C)ccc1C (stereo not given)	-2.6	-8.8	0.8	90.7*	51.6*
COc1ccc(NC(=O)C2=C(C)Nc3nc(SCc4ccccc4)nn3C2c2cc(OC)ccc2OC)cc1 (stereo not given)	1.6	·	0.8	·	·
CCCCCCc1cc2cc(S(=O)(=O)c3ccc(F)cc3)c(=O)oc2cc1O	10.9	16.0	23.3	11.1	3.3
CN1CCc2c(sc3c2C(=O)NC(c2ccc4c(c2)OCO4)N3)C1 (stereo not given)	-21.1	32.2*	0.4	-25.6	-2.3
CCc1ccccc1NC1Nc2cc(C)nn2S1 (stereo not given)	56.5*	7.7	0.3	-8.3	-3.9
COc1cc(N=c2c([N+](=O)[O-])nn(-c3ccc4c(c3)OCCO4)n2O)cc(OC)c1	-1.7	0.7	1.3	68.3*	9.4
O=C(Nc1ccn(CCCN2CCN(c3ncccn3)CC2)c(=O)n1)OCc1ccccc1	·	·	·	·	5.8
